# Measured values as given in ChEMBL document CHEMBL3988442, “University of Dundee, Small-Polar-MMV Screening Library” (2021).
# About 1,000 (1.4%) of roughly 69,000 compounds showed an effect of 50% or more. The entries come from a sample that favours strong results as a whole.
# Tested on: Leishmania donovani
# Experiment: Leishmania intramacrophage assay
# Type: functional, organism-based
# Parameters: scale not given: in the data most compounds retested in dose-response had high values
smiles,measurement,setting,value
CCS(=O)(=O)CC(=O)N1CCCC(c2noc(C(C)C)n2)C1 (configuration not stated),Percent Effect,"30.3 µM, […]",10.94%
CCOCCN1CCN(CC(O)c2ccc(C)c(C)c2)CC1 (configuration not stated),Percent Effect,"30.3 µM, […]",32.27%
Cc1nn(C)c(C)c1C1CCCN1C(=O)c1ccc2nnc(C)n2c1 (configuration not stated),Percent Effect,30 µM,22.91%
CCC(CO)N(Cc1ccco1)C(=O)c1cccc(C)c1O (configuration not stated),Percent Effect,"30.3 µM, […]",10.11%
CCC(CO)N(Cc1ccco1)C(=O)c1ccccc1NC (configuration not stated),Percent Effect,"30.3 µM, […]",33.8%
CCC(CO)N(Cc1ccco1)C(=O)c1ccccc1SC (configuration not stated),Percent Effect,"30.3 µM, […]",54.97%
c1ccc(N2CCC(NCCc3ccc(-n4cccn4)cc3)CC2)nc1,Percent Effect,"30.3 µM, […]",62.72%
c1cnn(-c2ccc(CCNC3CCN(C4CC4)C3)cc2)c1 (configuration not stated),Percent Effect,"30.3 µM, […]",-4.355%
COc1ccc(C(C)CCNC2CCN(c3ccccn3)CC2)cc1 (configuration not stated),Percent Effect,"30.3 µM, […]",60.53%
CC(C)COCCNC1CCN(c2ccccn2)CC1,Percent Effect,"30.3 µM, […]",16.23%
FC(F)CN1CCC(NCCc2ccc(-n3cccn3)cc2)CC1,Percent Effect,"30.3 µM, […]",23.28%
CC(CNC1CCN(c2ccccn2)CC1)Oc1ccc(F)cc1 (configuration not stated),Percent Effect,"30.3 µM, […]",19.84%
O=C(O)C(F)(F)F.O=C(c1n[nH]c2c1CCN(Cc1nccs1)C2)N1CCCC1,Percent Effect,"30 µM, 30.03 µM",10.02%
COc1cccc(-n2cc(CN(C)Cc3ccnc(C(C)C)n3)cn2)c1,Percent Effect,"30.3 µM, […]",11.44%
CCOCC1CN(C(=O)Cc2ccccn2)Cc2cn(C)nc21 (configuration not stated),Percent Effect,"30.3 µM, […]",5.026%
O=C(c1ccco1)N1CCOCC2(C1)CN(c1ccoc1)C(=O)CO2 (configuration not stated),Percent Effect,"30.3 µM, […]",15.48%
CCn1cnnc1CCNC(=O)C1COc2ccc(OC)cc2C1 (configuration not stated),Percent Effect,"30.3 µM, […]",15.43%
COc1nn(C)c2c1CCCN(C(=O)c1cccc3cccnc13)C2.O=C(O)C(F)(F)F,Percent Effect,"30.3 µM, […]",75.35%
COc1nn(C)c2c1CCCN(C(=O)c1ccc3ccccc3n1)C2.O=C(O)C(F)(F)F,Percent Effect,"30.3 µM, […]",-11.56%
COc1nn(C)c2c1CCCN(C(=O)c1cccc(C)n1)C2.O=C(O)C(F)(F)F,Percent Effect,"30.3 µM, […]",4.327%
Cc1nnc2n1CCN(CC(=O)NC(C)c1cccc3ccccc13)C2 (configuration not stated),Percent Effect,"30.3 µM, […]",-27.74%
Cc1nc(=O)c2ccccc2n1C1=CCN(CC(=O)NC(C)C)CC1,Percent Effect,"30.3 µM, […]",64.5%
Cc1nc2ccccc2c(=O)n1CCC(=O)N1CCCCCC1,Percent Effect,30 µM,21.32%
COCCNC(=O)CN1CC=C(n2c(C)nc(=O)c3ccccc32)CC1,Percent Effect,"30.3 µM, […]",40.79%
Cc1nc(=O)c2ccccc2n1C1=CCN(CC(=O)N2CCCC2)CC1,Percent Effect,"30.3 µM, […]",66.01%
Cc1nc2ccccc2c(=O)n1CCC(=O)N1CCCC1,Percent Effect,30 µM,19.05%
CSCCNC(=O)c1ccc(OC2CCN(CC(C)(C)C)CC2)c(Cl)c1,Percent Effect,"30 µM, 30.03 µM",17.7%
COCc1n[nH]c2c1CN(Cc1ccccn1)C2.O=C(O)C(F)(F)F,Percent Effect,"30.3 µM, […]",2.635%
Cc1nc(CN2CC[C@H]3[C@@H]2CCC(=O)N3c2cnn(C)c2)cs1.O=C(O)C(F)(F)F,Percent Effect,"30.3 µM, […]",2.736%
CC(C)(C)C(=O)N1CCN(C(=O)Nc2cnn(CC(F)F)c2)CC1,Percent Effect,"30.3 µM, […]",4.989%
O=C(c1cccnc1)N1CCCC(c2ncncc2-c2ccncc2)C1 (configuration not stated),Percent Effect,"30.3 µM, […]",1.341%
COCCO[C@H]1CCN(C(=O)c2cnccn2)[C@H]1Cc1ccncc1,Percent Effect,"30.3 µM, […]",54.37%
COCCO[C@H]1CCN(C(=O)c2ccsc2)[C@H]1Cc1ccncc1,Percent Effect,"30.3 µM, […]",26.31%
CCO[C@@H]1CCN(C(=O)c2cscn2)[C@@H]1Cc1cnn(C)c1,Percent Effect,"30 µM, 30.03 µM",-2.934%
CCO[C@@H]1CCN(C(=O)N(C)C)[C@@H]1Cc1cnn(C)c1,Percent Effect,"30.3 µM, […]",27.5%
CCO[C@@H]1CCN(C(=O)c2cnc(C)cn2)[C@@H]1Cc1cnn(C)c1,Percent Effect,"30.3 µM, […]",53.66%
COCCO[C@H]1CCN(C(=O)c2ccc[nH]2)[C@H]1Cc1ccncc1,Percent Effect,"30 µM, 30.03 µM",17.48%
CN(C)S(=O)(=O)N1CC[C@]2(C[C@@H](Oc3cccnc3)CO2)C1.O=C(O)C(F)(F)F,Percent Effect,"30.3 µM, […]",7.751%
Cc1ccc(N2CCCc3sc(C(=O)NCc4ccc(C)o4)nc32)nn1,Percent Effect,"30.3 µM, […]",18.34%
O=C1NCCN1CCNCC1(O)CCCN(CCC2CCCCC2)C1=O (configuration not stated),Percent Effect,"30.3 µM, […]",17.71%
O=C1N(CCCc2ccccc2)CCCC1(O)CNCC1CCCCC1 (configuration not stated),Percent Effect,"30.3 µM, […]",36.42%
O=C1OCCN1CCNCC1(O)CCCN(CCC2CCCCC2)C1=O (configuration not stated),Percent Effect,"30.3 µM, […]",27.13%
O=C1N(CCCc2ccccc2)CCCC1(O)CNCc1ccccc1 (configuration not stated),Percent Effect,"30 µM, 30.03 µM",54.86%
C=C(C)CNCC1(O)CCCN(Cc2ccc(F)c(F)c2)C1=O (configuration not stated),Percent Effect,"30.3 µM, […]",36.85%
O=C1N(CCc2ccccc2)CCCC1(O)CNCc1ccc(F)cc1 (configuration not stated),Percent Effect,"30.3 µM, […]",14.91%
COCCNCC1(O)CCCN(Cc2ccc(F)c(F)c2)C1=O (configuration not stated),Percent Effect,"30.3 µM, […]",36.88%
O=C1N(CCC2CCCCC2)CCCC1(O)CNCCc1ccccc1 (configuration not stated),Percent Effect,"30.3 µM, […]",74.42%
O=C1N(Cc2ccc(F)c(F)c2)CCCC1(O)CNCC1CCCCC1 (configuration not stated),Percent Effect,"30.3 µM, […]",62.26%
Cc1nsc(N2CCc3sccc3C2)n1,Percent Effect,"30.3 µM, […]",14.81%
Cc1cnn(CCCNC(=O)N2CCCCC(N3CCCC3)C2)c1 (configuration not stated),Percent Effect,"30 µM, 30.03 µM",26.48%
Clc1cccc(OCCCN2CCOC(Cn3cncn3)C2)c1 (configuration not stated),Percent Effect,30 µM,18.78%
CCCn1cc(CN2CCCC2c2nccc(CN(C)C)n2)cn1 (configuration not stated),Percent Effect,"30.3 µM, […]",-4.658%
